Test results from ChEMBL document CHEMBL1157539, “Thousands of chemical starting points for antimalarial lead identification” (Nature, 2010).

What was measured:
Type in all cases: functional
[1] = tested on: Plasmodium falciparum; experiment: GSK_TCMDC: Inhibition of Plasmodium falciparum 3D7 in whole red blood cells, using parasite LDH activity as an index of growth. Test compounds present at 2uM
[2] = tested on: Plasmodium falciparum; experiment: GSK_TCMDC: Inhibition of Plasmodium falciparum Dd2 in whole red blood cells, using parasite LDH activity as an index of growth. Test compounds present at 2uM
[3] = tested on: HepG2; experiment: GSK_TCMDC: Percent inhibition of human HepG2 cell line. Test compounds present at 10uM.

SMILES	Inhibition [1]	Inhibition [2]	Inhibition [3]
COc1cc(OC)cc(-c2nnc(Sc3ccc(C#N)c([N+](=O)[O-])c3)n2C)c1	95%	77%	1%
OCCOCCNCc1cccc(C#Cc2cc3ncnc(Nc4ccc(OCc5cccc(F)c5)c(Cl)c4)c3s2)n1	96%	46%	35%
CC(=O)Nc1ccc2[nH]cc(C3CCN(CC4CCN(C(=O)/C=C/c5ccc(Cl)c(Cl)c5)CC4)CC3)c2n1	100%	99%	21%
Oc1ccc(Cl)cc1CN1CCCC(COC(c2ccc(F)cc2)c2ccc(F)cc2)C1 (stereo not drawn)	98%	100%	20%
COc1ccc2ncc(F)c(CCN3CCC(NCc4cnc5c(c4)NC(=O)CS5)CC3)c2c1.Cl	99%	16%	16%
CN1CCCC1CNS(=O)(=O)c1ccc(C(=O)NCC2CC2)cc1.O=C(O)C(F)(F)F (stereo not drawn)	91%	0%	17%
COc1ccc(NC(=O)NC2CCN(CCCOc3cc(C)nc4ccccc34)CC2)cc1OC	97%	9%	3%
O=C(c1cc(-c2ccco2)n[nH]1)N1CCN(S(=O)(=O)c2ccc(Cl)cc2)CC1	96%	95%	0%
O=C(/C=C/c1ccc(Cl)c(Cl)c1)NCCCCCN1CCC(NC(=O)c2cccc(Cl)c2)CC1	98%	23%	12%
O=C(CCc1cccnc1)Nc1ccc(-c2cccc(-c3nc4cc(F)ccc4[nH]3)c2)cc1	86%	9%	67%
Cl.FC(F)(F)c1cc(CNCCCNc2nc3ccncc3[nH]2)ccc1Cl	99%	15%	11%
Cl.O=C(O[C@H]1CN[C@H](C#Cc2cc3c(Nc4ccc(OCc5cccc(F)c5)c(Cl)c4)ncnc3s2)C1)N1CCCC1	99%	67%	11%
O=C(/C=C/c1ccc(Cl)c(Cl)c1)NCCCCCN1CC[C@H](NC(=O)c2sc3ccccc3c2Cl)C1	97%	3%	26%
COc1ccc(OC)c(-c2ccc(O)c(CNCC(C)c3ccccc3)c2)c1 (stereo not drawn)	98%	96%	26%
CCC1N=C(N)N=C(N)N1OCc1ccc(Cl)c(Cl)c1 (stereo not drawn)	93%	90%	54%
CCCCNC(=O)C(C)NC(=O)c1ccc(O)c(-c2ccc(Cl)c(Cl)c2)c1 (stereo not drawn)	98%	8%	0%
O=C(O)C(F)(F)F.O=C1COC2(CN1C1CCN(Cc3ccc(O)cc3Cl)C1)c1ccccc1-c1ccccc12 (stereo not drawn)	82%	70%	10%
O=C(CSc1nnc(O)n1Cc1ccccc1)Nc1ccccc1-c1ccccc1	89%	36%	0%
CCCCCOc1ccc(/N=C2\C=C(O)C(=O)c3ccccc32)cc1	99%	96%	10%
c1ccc(OCCOc2ccc(Nc3ccnc4cc5ccccc5cc34)cc2)cc1	100%	96%	44%
CCc1ccc(NC(=O)c2ccc(CN3CCCN(Cc4cccc(C)c4)CC3)cc2)cc1.O=C(O)C(F)(F)F	80%	0%	53%

SMILES	Inhibition [1]	Inhibition [2]	Inhibition [3]
COc1ccc(CNc2ncnc3c2[nH]c2ccc(F)cc23)cc1	93%	71%	38%
CCCCCCN1CCCN(Cc2ccc(C(=O)Nc3cccc(CC)c3)cc2)CC1.O=C(O)C(F)(F)F	85%	54%	31%
c1ccc(CN2CCN(c3cc(-c4cncc(-c5ccccc5)c4)nc(-c4ccccc4)n3)CC2)cc1	88%	12%	9%
COc1ccc(-c2ccc3c(-c4ccc(F)cc4)cnc(N)c3c2)cn1	99%	86%	4%
COc1ccc(OCCCON)cc1.Cl	98%	0%	3%
CC(=O)Nc1ccc(C(=O)Nc2ccc(-c3cccc(-c4nc5cccc(C)c5[nH]4)c3)cc2)cn1	99%	74%	36%
O=C(O)C(F)(F)F.OCCN1CCN(Cc2ccc(-c3ccc(-c4nc5cc(C(F)(F)F)ccc5[nH]4)s3)cc2)CC1	100%	99%	65%
CCOc1cc(C)ccc1C1CCN(CCCCNC(=O)c2ccc(NC(=O)c3cc(Cl)cc(Cl)c3)cc2)CC1	99%	78%	4%
CC(C)CCCC(C)(C)NC[C@@H](O)[C@H](Cc1ccccc1)NC(=O)c1cc(NC(C)C)cc(N2CCCCS2(=O)=O)c1F.O=CO	98%	99%	11%
CCN(c1cc(C)nc(Nc2ccc(Cl)cc2)n1)[C@H]1CCN(Cc2ccccc2)C1	94%	31%	46%
Fc1cccc(Nc2nc(NCCc3ccc(Cl)cc3)nc(Nc3cccc(F)c3)n2)c1	93%	30%	0%
Cc1cc(-c2cccc3c(C(=O)N4CCc5cc6nccc(N7CCCN(C)CC7)c6cc54)cccc23)cc(C)n1.Cl	100%	100%	17%
COc1ccc2nccc([C@@H](O)CN3CCC(NC(=O)C(c4cc5ccccc5s4)N4CCN(c5ccccc5OC)CC4)CC3)c2c1 (stereo partly drawn)	100%	88%	21%
Cc1ccc(O)cc1Nc1ccnc2ccc(-c3csc(CNCCN4CCOCC4)n3)cc12	100%	97%	0%
CCN(CC)CCNc1nc(C=Cc2ccc(Cl)cc2)nc2cc3ccccc3cc12	100%	99%	83%
O=C(Nc1ccc2c(c1)CCC2)c1cccc(N2CCN(c3ccncc3)CC2)c1.O=C(O)C(F)(F)F	92%	22%	35%
Cl.NC(=O)c1cccc(Nc2nccc(Nc3ccc(Oc4cccc5ccccc45)cc3)n2)c1	94%	22%	0%
COc1cccc(-n2ncc3c(N/N=C/c4ccc(CN(C)CCN(C)C)cc4)ncnc32)c1	100%	91%	29%
O=C(NC1CC1)c1ccc(Nc2nccc(-c3c(-c4cccc(NC(=O)c5c(F)cccc5F)c4)nn4ccccc34)n2)cc1	94%	96%	84%
CCCCNCc1ccc(-c2nc(CN(CCCn3ccnc3)C(=O)Nc3ccc(CC)cc3)cs2)cc1.O=C(O)C(F)(F)F	100%	56%	21%
CS(=O)(=O)c1cccc2sc(N3CCN(C(=O)c4ccc([N+](=O)[O-])o4)CC3)nc12	84%	61%	0%

SMILES	Inhibition [1]	Inhibition [2]	Inhibition [3]
Br.CCC(C)c1cccc(C(C)CC)c1OCCCON1C(N)=NC(N)=NC1(C)C (stereo not drawn)	91%	98%	51%
CCOC(=O)c1cc(C(=O)NCCCCN2CCC(c3ccc(CC)cc3OCC)CC2)ccc1-c1ccc(C(F)(F)F)cc1	99%	71%	74%
CC(=O)Nc1ccc(C(=O)Nc2ccc(-c3csc(-c4nc5ccccc5[nH]4)c3)cc2)cn1	93%	0%	11%
Cc1cccc2nc(-c3cccc(-c4ccc(CNCc5cnn(-c6ccccc6)n5)cc4)c3)[nH]c12.O=C(O)C(F)(F)F	100%	66%	20%
O=C(/C=C/c1ccc(Cl)c(Cl)c1)NCCCCCN1CCCN(C(=O)Nc2ccc(F)c(F)c2)CC1	100%	0%	26%
CCN(CC)c1cc(C)c2cc(NC(=O)c3cc(=O)c4ccccc4o3)ccc2n1	97%	67%	14%
COc1ccc(C=NN=c2cc(C)[nH]c3ccccc23)c2ccccc12	99%	69%	26%
O=C(NCc1ccc(Cl)c(Cl)c1)c1ccc(C2CCCN(Cc3ccc4[nH]cnc4c3)C2)cc1 (stereo not drawn)	100%	83%	9%
CCOc1cc(CC)ccc1C1CCN(CCN2CCC(NC(=O)c3ccc(-c4ccc(C#N)cc4)cc3)CC2)CC1	100%	71%	32%
CC(=O)N1N=C(c2ccc(Cl)cc2)Sc2c1nc(C1CCCCC1)n2C(C)=O	100%	67%	1%
CN1CCN(CCCN(Cc2ccc(-c3cccc(CNC4CCCC4)c3)cc2)C(=O)/C=C/c2ccccc2)CC1.O=C(O)C(F)(F)F	100%	87%	36%
CCOC(=O)C1=C(C)NC2=C(C(=O)C(C(=O)OC)C(C)C2)C1c1cc(Br)c(OCC)c(OC)c1 (stereo not drawn)	100%	99%	8%
CN1CC[C@@H](Oc2cc(NC(=O)Nc3ccccc3Br)ccc2Cl)C1	100%	6%	26%
CCCCN1CCN(CCCCNc2c3ccccc3nc3ccccc23)CC1.Cl	100%	5%	27%
CCOc1cc(C(=O)NC2CC(C)(C)NC(C)(C)C2)ccc1-c1cc2cc(Cl)c(Cl)cc2[nH]1	100%	46%	37%
CN(C)c1ccc(-c2ccc(C(=O)NC3CCN(Cc4ccc(F)cc4)CC3)s2)cc1.O=C(O)C(F)(F)F	87%	19%	34%
COc1ccc(NC(C)C(=O)Nc2ccc(Br)cc2)cc1S(=O)(=O)N1CCCCC1 (stereo not drawn)	99%	97%	2%
COc1cc([N+](=O)[O-])ccc1NC(=O)c1cc(Cl)ccc1O	87%	100%	92%
O=[N+]([O-])c1cc(/C=N/Nc2nc3ccccc3[nH]2)ccc1O	98%	14%	0%
